# Bioassay records from PubChem BioAssay.
# Shiga toxin inh: A qHTS for Small Molecule Inhibitors of Shiga Toxin. Vero cells, Shiga toxin protein synthesis inhibition reporter. inhibition, % at 38.7 µM. hit rate 9.2% among 290,000. AID 2315, 2010; in the data active = inhibition mostly above about 28%, no sharp cut-off; inactive = mostly below about 43%; also: 0% is about no effect
# Cycloheximide cs: Cycloheximide Counterscreen for Small Molecule Inhibitors of Shiga Toxin; hit rate 12% among 300,000; cell reporter, cycloheximide protein synthesis inhibition counterscreen; AID 2314, 2010; max response, %; in the data active = max response mostly above about 13%, no sharp cut-off; inactive = mostly below about 14%; also: read at 38.3 µM for the half of the compounds with a filed dose; 0% is about no effect
# Sm TGR inh: qHTS Assay for the Inhibitors of Schistosoma Mansoni Peroxiredoxins | purified TGR, DTNB reduction, TNB absorbance 405 nm | AID 485364, 2010 | Schistosoma mansoni thioredoxin glutathione reductase (TGR), Q962Y6 | Potency, µM (series often up to 114 µM), for inactives: top-dose activity change, negative = inhibition, most hits filed as inhibitors | hit rate 3% among 360,000; also: potency is read from the fitted curve at half-maximal effect; % is scaled to controls: 0 for no effect and ±100 for the full control effect; nearly all actives have a fitted effect of over 60% in size
#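 Kinetic colorimetric format: TGR-catalysed, NADPH-driven DTNB reduction monitored via TNB absorbance. Enzyme dispensed at 20 nM; compound exposure 15 min at room temperature before reaction start.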
# Pf growth 48h: Primary qHTS for delayed death inhibitors of the malarial parasite plastid, 48 hour incubation | P. falciparum luciferase growth in erythrocytes, 48 h | Potency, µM (top dose mostly 28.7 µM), for the others: top-dose activity change, negative = inhibition, hits mostly inhibitors | hit rate 5.9% among 310,000 | AID 504832, 2011; also: potency is read from the fitted curve at half-maximal effect; % is scaled to controls: 0 for no effect and ±100 for the full control effect
#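 Erythrocytes infected with P. falciparum carrying an integrated firefly luciferase reporter (2% hematocrit, 0.1% parasitemia final) were exposed to compounds in RPMI 1640 with 0.5% Albumax at 37 C, 5% CO2. Growth inhibition was scored as reduced luminescence.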
# Pf growth 96h: Primary qHTS for delayed death inhibitors of the malarial parasite plastid, 96 hour incubation. P. falciparum luciferase reporter growth, 96 h. Potency, µM (doses to about 28.7 µM), for the others: at the top dose activity change, negative = inhibition, hits mostly inhibitors. hit rate 6.9% among 320,000; also: potency is read from the fitted curve at half-maximal effect; % is scaled to controls: 0 for no effect and ±100 for the full control effect
#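 96 h incubation, 37 C, 5% CO2, of luciferase-reporter P. falciparum-infected RBCs (2% hematocrit, 0.05% parasitemia final) with test compounds; endpoint luminescence.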
# NS1 function inh: qHTS Assay for Inhibitors of Influenza NS1 Protein Function; Potency, µM (highest dose often 46.1 µM), for the others: at the top dose activity, positive = more growth; hit rate 0.4% among 270,000; AID 2326, 2010; calls by dose curve; also: potency is read from the fitted curve at half-maximal effect; actives are rising curves; nearly all actives have a fitted effect of over 50% in size
#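 S. cerevisiae expressing influenza A NS1, grown in glucose, washed, then diluted 1:100 into pH 6.0 -URA galactose medium with 23 nl compound. Growth recovery read as OD600; NS1-free strain serves as control.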
# The depositor's hits bear a star; i = inactive; u = inconclusive; x = no result shown; [ ] = another dose, or the depositor's remark. Sampled rows, rich in hits. Any-hit rate of the full collection: about 21%. Unless noted, calls follow the shape of the dose curve; as a rule, active = well fitted curve in the direction sought with a large enough effect; inconclusive = small, poorly fitted or top-dose-only effect, or another doubt; inactive = no such curve, though single readings can be large; an effect the other way counts as inactive or inconclusive.
SMILES,Shiga toxin inh,Cycloheximide cs,Sm TGR inh,Pf growth 48h,Pf growth 96h,NS1 function inh
O=C(Nc1cnn(Cc2ccc(Cl)cc2)c1)c1cccs1,-1,10,-5%,4.7µM*,6.6µM*,-43%
O=C(c1ccc(Br)cc1)N1CCC(C(=O)N2CCN(c3ccccc3)CC2)CC1,-7,-6,-1%,u,u,-7%
CCOC(=O)c1cn(CC)c2cc3c(cc2c1=O)OCO3,x,x,-1%,7%,u,x
COc1ccc(CNC(=O)c2onc(C)c2Cl)cc1,20,-2,-7%,-3%,13µM*,-7%
NS(=O)(=O)c1ccc(NC(=O)C2Cc3ccccc3CN2C(=O)c2ccco2)cc1 (stereo not drawn),15,-6,45µM*,-3%,-26%,10%
O=C(NCCc1ccccc1)C1CCC(=O)N(Cc2cccc(C(F)(F)F)c2)C1 (stereo not drawn),-3,20,89µM*,2%,-18%,11%
N=c1n(CCN2CCCCC2)c2ccccc2n1CC(O)c1cccc(Br)c1 (stereo not drawn),-8,1,5%,0.59µM*,0.74µM*,0%
Cc1sc2c(c1C)C(=O)/C(=C\Nc1ccccn1)S(=O)(=O)N2C,-1,-2,3%,u,11%,-1%
CCC1(COC(=O)Nc2cccc(Cl)c2)COC1,51,22*,-30%,54%,16%[5.75 µM],-44%
CC(C)(C)NC(=O)CN(Cc1ccco1)C(=O)CCC(=O)Nc1nccs1,-3,0,0%,-9%,u,2%
CC1Oc2ccccc2C=C1/C=N/NC(=O)[C@@H](C)NC(=O)OC(C)(C)C (stereo partly drawn),10,-2,1%,u,u,4%
NS(=O)(=O)c1ccc(CCNC(=O)c2ccc(OCC3CCCO3)cc2)cc1 (stereo not drawn),-3,-7,-4%,6%,-4%,-2%
C/C(=N\NS(=O)(=O)c1ccccc1)c1ccc2c(c1)OCO2,16,12*,4%,79%,40%,x
CCOc1cc(N2CCOCC2)c(OCC)cc1NC(=O)C1CC(=O)N(c2ccccc2OCC)C1 (stereo not drawn),x,x,-15%,-28%,u,x
Cc1ccc(NC(=O)C2CCCCC2)cc1C,x,x,6%,u,31%,x
COc1cc(C(C)=O)ccc1OCC(=O)Nc1ccccc1N1CCCC1,9,-1,-9%,-23%,10µM*,-40%
CC(C(=O)N1c2ccccc2CC1C)N1CCN(S(=O)(=O)c2ccccc2F)CC1 (stereo not drawn),x,x,-9%,13µM*,u,x
CCOc1ccc(-c2nonc2NC(=O)c2ccccc2C)cc1,x,x,2%,x,x,x
Cc1c(NC(=O)c2ccc(F)c(S(=O)(=O)N3CCOCC3)c2)c(=O)n(-c2ccccc2)n1C,-4,-1,-2%,-5%,-1%,8%
O=C1CCC(=O)N1c1ccc(-c2nc3sc4c(c3c(=O)o2)CCC4)cc1,9,2,1%,25%,15%,0%
COc1ccccc1OCC(O)Cn1c(=N)n(CCN2CCCCC2)c2ccccc21 (stereo not drawn),18,-2,-15%,3.3µM*,-22%,-5%
O=[N+]([O-])c1cc(C(F)(F)F)cc([N+](=O)[O-])c1Sc1n[nH]c(C(F)(F)F)n1,18,5,0%,5.2µM*,u,-3%
O=C(CCNC(=O)c1ccc([N+](=O)[O-])cc1)Nc1ccc(S(=O)(=O)N2CCOCC2)cc1,x,x,-3%,u,u,x
Clc1ccc(OCc2nc3ccccc3[nH]2)cc1,56*,32*,-8%,203%,u,x
COc1ccc(NS(=O)(=O)c2csc(C(N)=O)c2)cc1,-13,11,-14%,7.4µM*,u,-2%
SMILES,Shiga toxin inh,Cycloheximide cs,Sm TGR inh,Pf growth 48h,Pf growth 96h,NS1 function inh
Cc1sc2nc[nH]c(=O)c2c1-c1ccc(Cl)cc1,-10,-4,15%,10%,u,-1%
Cc1ccc(/C=C/C(=O)O)cc1S(=O)(=O)Nc1ccc2c(c1)OCO2,-5,-1,-19%,28%,-10%,2%
CCC1=NN(C(=O)c2ccc(Br)cc2)C(O)(c2ccc(C)cc2)C1 (stereo not drawn),32*,33*,15%,31%,-17%,-43%
O=C(Nc1ccc2c(c1)OCCO2)N1CCOCC1,54,25,1%,397%,i,x
N#CCSc1nc2c(cc1C#N)CCCCCC2,9,-1,-3%,0%,18%,-20%
O=C(Nc1ccc(-c2noc(CCc3ccccc3)n2)cc1)c1ccco1,85*,58*,9%,u,u,-88%
C=C(C=O)CC1CC(O)[C@]2(C)OC3CC4OC5C[C@]6(C)O[C@]7(C)CCC8OC9C[C@]%10(C)OC%11C(C)=CC(=O)OC%11CC%10OC9C[C@@H](C)C8OC7CC6O[C@]5(C)CC5OC5C4OC3CC2O1 (stereo partly drawn),12,-2,11µM*,x,x,-2%
CCCS(=O)c1nc(C)cc(C)c1S(C)(=O)=O (stereo not drawn),-23,-4,-11%,-11%,26%,x
COc1ccc(C(=O)Nc2nc3ccc(S(C)(=O)=O)cc3s2)cc1OC,-4,-3,6%,15%,5.9µM*,x
CC(=O)c1ccc(O)c(CN(C2CCCCC2)C2CCCCC2)c1O,x,x,x,x,x,-3%
COC(=O)c1[nH]c2cc(OC)ccc2c1NC(=O)CCN1CCN(c2ccccc2)CC1,-6,1,-7%,-17%,x,1%
O=C(NCc1ccc(Cl)cc1)C(=O)NCC(c1ccco1)S(=O)(=O)c1cccs1 (stereo not drawn),x,x,40µM*,x,x,x
CCOC(=O)c1c(-c2ccccc2)csc1NC(=O)CSc1nc(N)cc(N)n1,-4,-1,5%,3%,3.3µM*,u
O=C(NCc1ccco1)C(=O)NCc1ccccc1Cl,24,30*,-5%,21%,u,3%
C/C(=N\Nc1cc(N2CCOCC2)ncn1)c1ccc(O)cc1,x,15,-7%,24%,u,16%
COCCCN=Cc1c(C)[nH]n(-c2ccc(Br)c(C)c2)c1=O,38*,49*,-14%,253%,353%,-4%
CC(OC(=O)C1=Cc2ccccc2OC1)C(=O)NCc1ccco1 (stereo not drawn),42,23*,-17%,-3%,0%,x
Cc1cc(NC(=O)NC2CC(=O)N(c3ccc4c(c3)OCCO4)C2)no1 (stereo not drawn),-8,-5,-1%,-45%,-10%,x
Cc1nc(-c2ccc(F)cc2)c(CC(=O)N(C)CC(=O)Nc2ccccc2Cl)s1,x,x,-19%,-15%,13µM*,x
Oc1ccc(-c2n[nH]c(=S)n2-c2ccc3c(c2)OCCO3)c(O)c1,35*,17*,-6%,0.41µM*,0.066µM*,u
COc1ccc(OC)c(CN2C(=O)c3ccccc3C2C(=O)NCC2CCCO2)c1 (stereo not drawn),-19,2,4%,u,u,x
Cc1ccc(N2CCN(C(=S)c3ccc(-c4cccc([N+](=O)[O-])c4)o3)CC2)cc1,-19,0,-1%,-5%,-19%,-3%
Cc1ccc(NC(=O)c2ccc(Cl)cc2Cl)c(C(=O)c2ccccc2)c1,x,x,10%,x,x,x
